Assay results as given in PubChem BioAssay (NCATS).
Where “and” joins values, the source holds several entries; their conditions need not be identical. Equal values may be shown once. Records with an inconclusive call do not appear. Some structures have more than one record in an assay (separate samples or runs), and their calls can disagree. Calls of active or inactive are those of the source. Unless noted, calls follow the shape of the dose curve; as a rule, active = well fitted curve in the direction sought with a large enough effect; inconclusive = small, poorly fitted or top-dose-only effect, or another doubt; inactive = no such curve, though single readings can be large; an effect the other way counts as inactive or inconclusive.

Legend:
[1] = target: Voltage-gated inwardly rectifying potassium channel KCNH2 (Homo sapiens) (UniProt Q12809); assay: qHTS Assay for Small Molecule Inhibitors of the Human hERG Channel Activity (AID 588834); conditions: U2OS BacMam hERG, FluxOR thallium flux fluorescence; series mostly up to 46.1 µM;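 also: lower thallium flux fluorescence means stronger hERG block; nearly all actives have a fitted effect of over 50% in size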; also: potency is read from the fitted curve at half-maximal effect
Voltage-gated inwardly rectifying potassium channel KCNH2 (Homo sapiens), sequence (Q12809 whole entry, looked up): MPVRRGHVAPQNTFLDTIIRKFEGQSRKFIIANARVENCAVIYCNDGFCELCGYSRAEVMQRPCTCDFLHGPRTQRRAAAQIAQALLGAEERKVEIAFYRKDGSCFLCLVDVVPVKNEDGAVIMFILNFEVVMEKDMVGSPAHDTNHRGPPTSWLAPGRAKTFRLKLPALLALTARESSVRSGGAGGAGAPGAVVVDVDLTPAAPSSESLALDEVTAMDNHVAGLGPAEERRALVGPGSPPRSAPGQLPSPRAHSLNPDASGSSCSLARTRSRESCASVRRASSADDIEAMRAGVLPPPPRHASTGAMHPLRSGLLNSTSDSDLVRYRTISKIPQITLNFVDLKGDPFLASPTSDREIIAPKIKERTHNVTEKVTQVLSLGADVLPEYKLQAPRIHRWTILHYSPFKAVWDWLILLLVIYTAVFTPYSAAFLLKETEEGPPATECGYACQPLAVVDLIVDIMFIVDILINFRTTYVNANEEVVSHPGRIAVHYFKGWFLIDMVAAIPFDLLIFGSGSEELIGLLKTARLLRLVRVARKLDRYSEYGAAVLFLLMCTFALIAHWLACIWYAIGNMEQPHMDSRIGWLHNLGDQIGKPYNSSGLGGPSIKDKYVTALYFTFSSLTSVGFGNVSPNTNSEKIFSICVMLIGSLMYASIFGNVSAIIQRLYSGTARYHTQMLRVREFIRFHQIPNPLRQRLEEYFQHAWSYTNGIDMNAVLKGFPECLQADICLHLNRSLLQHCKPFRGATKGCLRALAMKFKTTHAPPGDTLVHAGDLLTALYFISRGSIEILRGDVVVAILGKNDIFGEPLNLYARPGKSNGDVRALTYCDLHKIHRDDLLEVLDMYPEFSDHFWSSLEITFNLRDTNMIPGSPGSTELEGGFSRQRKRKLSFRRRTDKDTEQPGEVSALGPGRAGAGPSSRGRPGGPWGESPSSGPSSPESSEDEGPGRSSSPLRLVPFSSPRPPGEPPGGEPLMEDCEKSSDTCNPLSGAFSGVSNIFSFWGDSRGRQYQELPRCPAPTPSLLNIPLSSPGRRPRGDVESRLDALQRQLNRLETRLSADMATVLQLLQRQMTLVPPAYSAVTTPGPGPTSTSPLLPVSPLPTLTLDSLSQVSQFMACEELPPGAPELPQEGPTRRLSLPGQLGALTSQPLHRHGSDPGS
In short: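 Blockade is seen as reduced FluxOR thallium-flux fluorescence in U2OS cells expressing hERG from a BacMam construct, in Opti-MEM with 2% FCS. Concentration-response data fitted to the Hill equation for AC50.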

[2] = target: Luciferin 4-monooxygenase (Photinus pyralis) (UniProt P08659); assay: Biochemical firefly luciferase enzyme assay for NPC (AID 624030);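 also: purified P. pyralis luciferase at 10 nM with luciferin and ATP substrate; nearly all actives have a fitted effect of over 70% in size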; conditions: purified P. pyralis luciferase, luminescence, 5 min; series mostly up to 58.6 µM
Luciferin 4-monooxygenase (Photinus pyralis), sequence (P08659 whole entry, looked up): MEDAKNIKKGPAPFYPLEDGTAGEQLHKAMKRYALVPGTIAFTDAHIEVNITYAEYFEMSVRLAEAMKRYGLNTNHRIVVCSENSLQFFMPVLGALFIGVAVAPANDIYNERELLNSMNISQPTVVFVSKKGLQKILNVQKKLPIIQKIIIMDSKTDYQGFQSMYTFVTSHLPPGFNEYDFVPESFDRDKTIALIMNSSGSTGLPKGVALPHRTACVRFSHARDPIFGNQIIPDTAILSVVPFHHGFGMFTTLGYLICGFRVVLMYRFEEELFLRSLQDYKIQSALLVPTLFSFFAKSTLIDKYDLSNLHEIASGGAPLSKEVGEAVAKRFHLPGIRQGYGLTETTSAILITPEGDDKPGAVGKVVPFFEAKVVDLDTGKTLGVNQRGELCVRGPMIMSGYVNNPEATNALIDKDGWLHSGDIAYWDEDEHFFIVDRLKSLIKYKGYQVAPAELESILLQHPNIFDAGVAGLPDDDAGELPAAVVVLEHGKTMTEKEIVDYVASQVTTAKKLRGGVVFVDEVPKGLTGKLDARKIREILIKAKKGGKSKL
In short: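 Counter-screen for direct inhibition of the luciferase enzyme by approved-drug library compounds, run at 10 nM enzyme in 50 mM Tris acetate (final). Luminescence was read within 5 min of enzyme-buffer addition and normalized to PTC124 versus DMSO (0%).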

[3] = S16 Schwann cell viability assay (CellTiter-Glo assay) (AID 624031); conditions: S16 rat Schwann cells viability, 24 h; series mostly up to 57.5 µM; also: nearly all actives have a fitted effect of over 70% in size; also: potency is read from the fitted curve at half-maximal effect
In short: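 Native S16 Schwann cells (rat), serum-containing medium, overnight attachment then 24 h drug exposure at 37 °C/5% CO2. CellTiter-Glo ATP signal; normalized to cell-free and vehicle wells.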

[4] = S16 Schwann cell PMP22 intronic element firefly luciferase assay (AID 624032); conditions: S16 rat Schwann cells, PMP22 element FLuc, 24 h; series mostly up to 57.5 µM; also: nearly all actives have a fitted effect of over 30% in size; also: potency is read from the fitted curve at half-maximal effect
In short: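 Rat S16 Schwann cells stably carrying a PMP22 intronic element-driven Fluc reporter were seeded overnight, then exposed to compounds for 24 h at 37 °C. Luminescence was normalized to PTC124 (positive control) and DMSO (0% activity).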

[5] = target: Glutaminase kidney isoform, mitochondrial (Homo sapiens) (UniProt O94925); assay: qHTS for Inhibitors of Glutaminase (GLS): LOPAC Validation (AID 624146); conditions: glutaminase enzyme activity inhibition; series mostly up to 46.1 µM; also: nearly all actives have a fitted effect of over 60% in size; also: potency is read from the fitted curve at half-maximal effect
Glutaminase kidney isoform, mitochondrial (Homo sapiens), sequence (O94925 whole entry, looked up, canonical isoform): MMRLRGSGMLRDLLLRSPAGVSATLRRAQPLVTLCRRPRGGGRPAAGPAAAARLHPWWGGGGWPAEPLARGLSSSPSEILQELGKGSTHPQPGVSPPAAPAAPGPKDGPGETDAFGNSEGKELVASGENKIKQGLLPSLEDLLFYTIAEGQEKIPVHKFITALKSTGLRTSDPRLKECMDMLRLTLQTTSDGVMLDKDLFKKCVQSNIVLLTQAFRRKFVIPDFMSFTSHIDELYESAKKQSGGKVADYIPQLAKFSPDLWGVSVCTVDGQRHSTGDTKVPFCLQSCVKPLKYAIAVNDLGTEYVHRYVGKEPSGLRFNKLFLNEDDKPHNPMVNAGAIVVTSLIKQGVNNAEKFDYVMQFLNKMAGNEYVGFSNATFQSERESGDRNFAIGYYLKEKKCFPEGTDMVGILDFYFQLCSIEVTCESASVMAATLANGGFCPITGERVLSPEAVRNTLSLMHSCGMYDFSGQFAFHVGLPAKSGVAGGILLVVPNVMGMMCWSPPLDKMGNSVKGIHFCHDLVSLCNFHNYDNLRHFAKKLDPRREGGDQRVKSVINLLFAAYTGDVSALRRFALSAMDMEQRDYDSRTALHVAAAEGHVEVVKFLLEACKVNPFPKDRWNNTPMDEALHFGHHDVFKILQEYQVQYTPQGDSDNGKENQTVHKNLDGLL
In short: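 hKGA; 45 mM KH2PO4 pH 8.2 + 0.02% Tween-20; cpd via pin tool; 1 mM Gln soln; GluOx/HRP/Amplex Red; RT 30 min; fluor. t0 & final.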

[6] = qHTS of Trypanosoma Brucei Inhibitors: LOPAC Validation (AID 624147); conditions: purified enzyme assay, luminescence, 45 min; series mostly up to 57.5 µM
In short: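 In this concentration-response screen, enzyme-free wells defined baseline while DMSO plates tracked drift. Each reaction combined TbPYK, substrate, compound and 130 uM ADP for 45 min at room temperature. Kinase-Glo Plus luminescence gave the signal.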

[7] = target: Glucagon-like peptide 1 receptor (Homo sapiens) (UniProt P43220); assay: qHTS of GLP-1 Receptor Agonists: LOPAC Validation (AID 624148); conditions: GLP-1R agonist cell assay; series mostly up to 46.1 µM;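 also: higher luminescence signal means agonism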
Glucagon-like peptide 1 receptor (Homo sapiens), sequence (P43220 whole entry, looked up): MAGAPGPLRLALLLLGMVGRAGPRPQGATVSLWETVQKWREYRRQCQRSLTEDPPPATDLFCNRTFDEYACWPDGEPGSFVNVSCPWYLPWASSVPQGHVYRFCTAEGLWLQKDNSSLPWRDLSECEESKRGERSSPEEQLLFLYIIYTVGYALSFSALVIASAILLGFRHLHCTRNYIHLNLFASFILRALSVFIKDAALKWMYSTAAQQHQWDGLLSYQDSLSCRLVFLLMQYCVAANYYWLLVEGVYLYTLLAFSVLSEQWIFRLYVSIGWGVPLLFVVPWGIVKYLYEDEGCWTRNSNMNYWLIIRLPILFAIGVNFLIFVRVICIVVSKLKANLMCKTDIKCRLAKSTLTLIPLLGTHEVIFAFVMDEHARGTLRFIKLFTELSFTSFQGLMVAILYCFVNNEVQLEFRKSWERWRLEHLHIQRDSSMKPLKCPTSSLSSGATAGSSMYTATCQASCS
In short: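 HEK293 cells stably co-expressing a cAMP-responsive luciferase reporter and a hypersensitive GLP-1R were plated 12 h at 37 °C and exposed to compounds for 4-6 hr at 37 °C, 5% CO2. Luminescence was read 12 min after adding detection reagent.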

[8] = qHTS of Nrf2 Activators: LOPAC Validation (AID 624149); conditions: Nrf2/ARE reporter cell assay; series mostly up to 46.1 µM
In short: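 ARE reporter activation measured in AREc32 firefly luciferase cells after 24 hr compound exposure; Steady-Glo luminescence.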

[9] = HTS Assay for Allosteric Antagonists of the Human D2 Dopamine Receptor: Hit Validation in HTRF (AID 624455); conditions: Cells stably expressing D1 dopamine receptor, inhibition mode; series mostly up to 46.1 µM; also: potency is read from the fitted curve at half-maximal effect;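 also: stable D1 dopamine receptor cell line scored for blocking the D1 response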
In short: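 Signal from an HTRF read-out in D1-expressing stable cells gave hit activity as inhibition of the D1 response.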

[10] = S16 Schwann cell PMP22 intronic element beta-lactamase assay (AID 624044; calls by dose curve; also: nearly all actives have a fitted effect of over 15% in size); conditions: S16 rat Schwann cells, PMP22 element beta-lactamase FRET, 24 h; series mostly up to 38.3 µM
In short: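 Rat S16 Schwann cells with beta-Lac driven by a PMP22 intronic element, compound-treated 24 h at 37 °C. LiveBLAzer FRET B/G read: 460 nm normalized to potassium clavulanate vs DMSO; 535 nm FRET as viability; concentration-effect curves classified.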

[11] = qHTS assay for small molecule disruptors of the mitochondrial membrane potential - 1 hr assay (AID 651754; calls by dose curve; also: potency is read from the fitted curve at half-maximal effect; nearly all actives have a fitted effect of over 35% in size); conditions: series mostly up to 92.2 µM
In short: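 Steps: seed HepG2 cells and let attach overnight; pin-transfer compound or vehicle; incubate 1 hr at 37C; add Mito-MPS dye for 30 min; read two-channel fluorescence for monomer and aggregate forms.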

Measured: Potency

CC(=O)Oc1cc(C(C)C)c(OCCN(C)C)cc1C
not listed: [10] | [11]
inactive: all other assays above

CCN1CCc2nc(N)oc2CC1
not listed: [5] | [10] | [11]
inactive: all other assays above

CC(C)NNC(=O)c1ccncc1
not listed: [7] | [10] | [11]
inactive: all other assays above

Cc1nnc(SCC2=C(C(=O)O)N3C(=O)[C@@H](NC(=O)Cn4cnnn4)[C@H]3SC2)s1
not listed: [10] | [11]
inactive: all other assays above

O=C(O)CN(CCOCCOCCN(CC(=O)O)CC(=O)O)CC(=O)O
not listed: [10] | [11]
inactive: all other assays above

CCCOc1ccccc1-c1nc2n[nH]nc2c(=O)[nH]1
not listed: [10] | [11]
inactive: all other assays above

CCN1CCC[C@H]1CNC(=O)c1c(O)c(Cl)cc(Cl)c1OC
inactive: [2] | [3] | [4] | [5] | [6] | [9]
inactive and 15.8 µM (active): [1]

CCN(CC)CCCN(c1ccccc1)C1Cc2ccccc2C1
active: [1] 794 nM | [3] 14.4 µM | [4] 16.1 µM
not listed: [10] | [11]
inactive: all other assays above

CSc1ccc(C(=O)c2[nH]c(=O)[nH]c2C)cc1
not listed: [10] | [11]
inactive: all other assays above

CC[N+](C)(C)c1cccc(O)c1
not listed: [9] | [10] | [11]
inactive: all other assays above

CN(C)C(=O)Oc1cccc([N+](C)(C)C)c1
not listed: [10] | [11]
inactive: all other assays above

NCCCNCCSP(=O)(O)O
not listed: [8] | [10] | [11]
inactive: all other assays above

NC(Cc1ccc(Cl)cc1)C(=O)O (stereo not drawn)
not listed: [7] | [8] | [10] | [11]
inactive: all other assays above

NC(N)=N/N=C/c1c(Cl)cccc1Cl
active: [1] 1410 nM
not listed: [10] | [11]
inactive: all other assays above

C[N+](C)(C)CCOC(N)=O
not listed: [8] | [10] | [11]
inactive: all other assays above

C[C@]12CCC(=O)C=C1CC[C@@H]1[C@@H]2CC[C@@]2(C)[C@H]1CC[C@]2(O)C(=O)CO
not listed: [7] | [10] | [11]
inactive: all other assays above

C[N+](C)(C)CCOC(=O)CCC(=O)OCC[N+](C)(C)C
not listed: [10] | [11]
inactive: all other assays above

CCn1ccnc1CC1COc2ccccc2O1 (stereo not drawn)
not listed: [8] | [10] | [11]
inactive: all other assays above

Cc1ccc(Cl)c(Nc2ccccc2C(=O)O)c1Cl
not listed: [10] | [11]
inactive: all other assays above

CN1CCN(C2=Nc3ccccc3Oc3ccc(Cl)cc32)CC1
active: [1] 11.2 µM and 10 µM
not listed: [7] | [10] | [11]
inactive: all other assays above

C=CCc1ccccc1OCC(O)CNC(C)C (stereo not drawn)
inactive and 11.2 µM (active): [1]
not listed: [10] | [11]
inactive: all other assays above

CCO/C([O-])=N/c1c[n+](N2CCOCC2)no1
not listed: [7] | [8] | [10] | [11]
inactive: all other assays above

CNC1(C)C2CCC(C2)C1(C)C (stereo not drawn)
not listed: [10] | [11]
inactive: all other assays above

CCc1cccc(N(C)C(N)=Nc2cccc3ccccc23)c1
active: [1] 8910 nM
not listed: [10] | [11]
inactive: all other assays above

Cc1ccc(=O)n(-c2ccccc2)c1
not listed: [10] | [11]
inactive: all other assays above

NC(=O)c1ncn([C@@H]2O[C@H](CO)[C@@H](O)[C@H]2O)c1O
not listed: [7] | [10] | [11]
inactive: all other assays above

OCCN1CCN(CCCN2c3ccccc3C=Cc3ccccc32)CC1
active: [1] 12600 nM | [3] 28.7 µM | [4] 36.1 µM
not listed: [10] | [11]
inactive: all other assays above

CN1CCN(CC(=O)N2c3ccccc3C(=O)Nc3cccnc32)CC1
active: [9] 3.66 µM
not listed: [10] | [11]
inactive: all other assays above

COc1ccc(CCN(C)CCCC(C#N)(c2cc(OC)c(OC)c(OC)c2)C(C)C)cc1OC (stereo not drawn)
active: [1] 11.2 µM and 2 µM
not listed: [7] | [10] | [11]
inactive: all other assays above

CN(C)CCOC(=O)COc1ccc(Cl)cc1
not listed: [10] | [11]
inactive: all other assays above

CCn1cc(C(=O)O)c(=O)c2cc3c(cc21)OCO3
not listed: [8] | [10] | [11]
inactive: all other assays above

c1ccc2c(c1)CCCC2C1=NCCN1 (stereo not drawn)
inactive: [1] | [5] | [6] | [7] | [8] | [9]

CNCCCN1c2ccccc2CCc2ccccc21
inactive: [1] | [2] | [5] | [6] | [9]

CCNC(=O)N1CCN(CCCC(c2ccc(F)cc2)c2ccc(F)cc2)CC1
active: [1] 56.2 nM | [4] 1.44 µM
not listed: [3] | [10] | [11]
inactive: all other assays above

CN(C)C(=O)Oc1ccc[n+](C)c1
not listed: [3] | [7] | [10] | [11]
inactive: all other assays above

CCCCNc1c(C(=O)OCC)c(C)nc2c1cnn2CC
not listed: [3] | [4] | [8] | [11]
inactive: all other assays above

COC(=O)[C@@H](N)Cc1ccc(O)c(O)c1
inactive: [1] | [2] | [4] | [10] | [6] | [8]

Cc1nc2sccn2c(=O)c1CCN1CCC(=C(c2ccc(F)cc2)c2ccc(F)cc2)CC1
active: [1] 70.8 nM
not listed: [4] | [11]
inactive: all other assays above

COC(=O)[C@H]1[C@H]2C[C@@H]3c4[nH]c5cc(OC)ccc5c4CCN3C[C@H]2C[C@@H](OC(=O)c2cc(OC)c(OC)c(OC)c2)[C@@H]1OC
active: [1] 2.82 µM and 5.01 µM and 794 nM | [5] 10 µM | [11] 21.1 µM
not listed: [4] | [8]
inactive: all other assays above

CCC(=O)c1ccc2c(c1)N(CCCN(C)C)c1ccccc1S2
inactive: [2] | [6] | [7] | [9]
active: [1] 2.51 µM and 4.47 µM

CC1=NS(=O)(=O)c2cc(Cl)ccc2N1
not listed: [4] | [7] | [10] | [11]
inactive: all other assays above

CN(C)CCCN1c2ccccc2Sc2ccccc21
active: [1] 3.98 µM and 10 µM
inactive: [2] | [6] | [9]

Cc1scc2c1N(C(=O)CN1CCN(C)CC1)c1ccccc1NC2=O
not listed: [4] | [7] | [10] | [11]
inactive: all other assays above

CC(C)COCC(CN(Cc1ccccc1)c1ccccc1)N1CCCC1 (stereo not drawn)
inactive: [1] | [2] | [10] | [6] | [8] | [9]
active: [5] 2.24 µM

COc1ccc2c(c1OC)C(=O)O[C@@H]2[C@H]1c2c(cc3c(c2OC)OCO3)CCN1C
inactive: [1] | [5] | [6] | [7] | [8] | [9]

OCCN1CCN(CC/C=C2/c3ccccc3Sc3ccc(C(F)(F)F)cc32)CC1
active: [1] 2.82 µM and 501 nM | [3] 22.8 µM
not listed: [4] | [7] | [11]
inactive: all other assays above
